Experimental data reported in ChEMBL document CHEMBL1961873, “Compounds: GSK PKIS; Assays: Nanosyn kinase panel” (2012).
Values joined by “and” are separate entries in the source; they are usually repeats but may differ in a detail not shown here. Equal values may be shown once.

How the values were obtained:
[1] = biological target: T1, Mitogen-activated protein kinase 12 (Homo sapiens) (UniProt P53778); details: at 1 µM;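 note: values are averaged p38gamma kinase inhibition readings, compounds tested at 1 µM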
T1 sequence (whole entry): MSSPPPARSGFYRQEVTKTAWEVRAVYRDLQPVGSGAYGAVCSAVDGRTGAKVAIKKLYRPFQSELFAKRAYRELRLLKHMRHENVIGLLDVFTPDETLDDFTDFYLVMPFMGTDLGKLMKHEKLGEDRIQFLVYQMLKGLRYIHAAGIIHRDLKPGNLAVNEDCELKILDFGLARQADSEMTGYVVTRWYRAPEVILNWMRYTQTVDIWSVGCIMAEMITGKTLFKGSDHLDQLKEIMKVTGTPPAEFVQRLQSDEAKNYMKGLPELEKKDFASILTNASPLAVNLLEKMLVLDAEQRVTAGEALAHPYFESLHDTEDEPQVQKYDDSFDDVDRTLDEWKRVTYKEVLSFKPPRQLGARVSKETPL

[2] = biological target: SRSF protein kinase 1 (Homo sapiens) (UniProt Q96SB4); details: at 0.1 µM
Chain of SRSF protein kinase 1 (Homo sapiens) (Q96SB4 whole entry, canonical isoform): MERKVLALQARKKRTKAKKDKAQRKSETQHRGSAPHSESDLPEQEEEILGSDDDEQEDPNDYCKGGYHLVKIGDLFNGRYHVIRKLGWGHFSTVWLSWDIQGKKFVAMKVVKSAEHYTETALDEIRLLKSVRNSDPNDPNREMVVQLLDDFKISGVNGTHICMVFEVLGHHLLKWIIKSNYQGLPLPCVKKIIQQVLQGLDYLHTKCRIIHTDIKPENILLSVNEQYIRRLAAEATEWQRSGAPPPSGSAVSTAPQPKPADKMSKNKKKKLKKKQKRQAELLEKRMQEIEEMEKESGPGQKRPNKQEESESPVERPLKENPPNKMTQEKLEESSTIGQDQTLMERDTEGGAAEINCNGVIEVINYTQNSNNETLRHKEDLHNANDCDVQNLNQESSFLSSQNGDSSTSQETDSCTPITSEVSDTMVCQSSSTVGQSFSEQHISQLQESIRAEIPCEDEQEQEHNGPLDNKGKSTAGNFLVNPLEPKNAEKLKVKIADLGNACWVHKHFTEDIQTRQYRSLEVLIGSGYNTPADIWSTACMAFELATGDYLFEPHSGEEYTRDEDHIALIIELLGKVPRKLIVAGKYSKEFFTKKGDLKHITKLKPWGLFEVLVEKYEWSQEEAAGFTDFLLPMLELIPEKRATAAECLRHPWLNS

[3] = biological target: SRSF protein kinase 1 (Homo sapiens) (UniProt Q96SB4); details: at 1 µM
[4] = biological target: Phosphatidylinositol 4,5-bisphosphate 3-kinase catalytic subunit alpha isoform (Homo sapiens) (UniProt P42336); details: at 0.1 µM
Chain of Phosphatidylinositol 4,5-bisphosphate 3-kinase catalytic subunit alpha isoform (Homo sapiens) (P42336 whole entry, canonical isoform): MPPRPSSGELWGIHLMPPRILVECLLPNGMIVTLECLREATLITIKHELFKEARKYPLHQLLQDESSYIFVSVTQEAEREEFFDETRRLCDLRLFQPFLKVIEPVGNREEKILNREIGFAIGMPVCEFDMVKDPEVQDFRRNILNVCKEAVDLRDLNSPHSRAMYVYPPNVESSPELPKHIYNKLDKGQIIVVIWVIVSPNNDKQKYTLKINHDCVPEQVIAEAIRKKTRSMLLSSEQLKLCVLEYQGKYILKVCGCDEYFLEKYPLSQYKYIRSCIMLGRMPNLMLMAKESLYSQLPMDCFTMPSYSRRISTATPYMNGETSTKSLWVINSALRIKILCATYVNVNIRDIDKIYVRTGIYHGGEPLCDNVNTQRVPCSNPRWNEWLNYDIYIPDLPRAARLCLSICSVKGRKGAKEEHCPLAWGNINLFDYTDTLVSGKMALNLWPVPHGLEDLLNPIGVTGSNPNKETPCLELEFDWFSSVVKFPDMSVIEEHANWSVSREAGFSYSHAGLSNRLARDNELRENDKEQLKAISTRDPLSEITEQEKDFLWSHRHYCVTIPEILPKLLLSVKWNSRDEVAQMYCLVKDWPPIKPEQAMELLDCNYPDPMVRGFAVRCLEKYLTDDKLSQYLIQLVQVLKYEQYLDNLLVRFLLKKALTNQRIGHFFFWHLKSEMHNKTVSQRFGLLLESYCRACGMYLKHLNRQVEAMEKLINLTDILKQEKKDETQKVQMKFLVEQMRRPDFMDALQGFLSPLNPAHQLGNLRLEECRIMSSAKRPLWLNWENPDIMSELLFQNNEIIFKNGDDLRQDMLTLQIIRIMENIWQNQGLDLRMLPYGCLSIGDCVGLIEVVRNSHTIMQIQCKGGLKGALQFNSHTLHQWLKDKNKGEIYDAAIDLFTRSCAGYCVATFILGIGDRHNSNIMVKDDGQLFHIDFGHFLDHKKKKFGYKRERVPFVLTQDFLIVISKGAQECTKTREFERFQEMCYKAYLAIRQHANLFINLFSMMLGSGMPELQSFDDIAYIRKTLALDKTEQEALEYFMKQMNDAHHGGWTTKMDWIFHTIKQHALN

[5] = biological target: Phosphatidylinositol 4,5-bisphosphate 3-kinase catalytic subunit alpha isoform (Homo sapiens) (UniProt P42336); details: at 1 µM
[6] = biological target: T2, Phosphatidylinositol 4,5-bisphosphate 3-kinase catalytic subunit delta isoform (Homo sapiens) (UniProt O00329); details: at 0.1 µM
T2 sequence (whole entry): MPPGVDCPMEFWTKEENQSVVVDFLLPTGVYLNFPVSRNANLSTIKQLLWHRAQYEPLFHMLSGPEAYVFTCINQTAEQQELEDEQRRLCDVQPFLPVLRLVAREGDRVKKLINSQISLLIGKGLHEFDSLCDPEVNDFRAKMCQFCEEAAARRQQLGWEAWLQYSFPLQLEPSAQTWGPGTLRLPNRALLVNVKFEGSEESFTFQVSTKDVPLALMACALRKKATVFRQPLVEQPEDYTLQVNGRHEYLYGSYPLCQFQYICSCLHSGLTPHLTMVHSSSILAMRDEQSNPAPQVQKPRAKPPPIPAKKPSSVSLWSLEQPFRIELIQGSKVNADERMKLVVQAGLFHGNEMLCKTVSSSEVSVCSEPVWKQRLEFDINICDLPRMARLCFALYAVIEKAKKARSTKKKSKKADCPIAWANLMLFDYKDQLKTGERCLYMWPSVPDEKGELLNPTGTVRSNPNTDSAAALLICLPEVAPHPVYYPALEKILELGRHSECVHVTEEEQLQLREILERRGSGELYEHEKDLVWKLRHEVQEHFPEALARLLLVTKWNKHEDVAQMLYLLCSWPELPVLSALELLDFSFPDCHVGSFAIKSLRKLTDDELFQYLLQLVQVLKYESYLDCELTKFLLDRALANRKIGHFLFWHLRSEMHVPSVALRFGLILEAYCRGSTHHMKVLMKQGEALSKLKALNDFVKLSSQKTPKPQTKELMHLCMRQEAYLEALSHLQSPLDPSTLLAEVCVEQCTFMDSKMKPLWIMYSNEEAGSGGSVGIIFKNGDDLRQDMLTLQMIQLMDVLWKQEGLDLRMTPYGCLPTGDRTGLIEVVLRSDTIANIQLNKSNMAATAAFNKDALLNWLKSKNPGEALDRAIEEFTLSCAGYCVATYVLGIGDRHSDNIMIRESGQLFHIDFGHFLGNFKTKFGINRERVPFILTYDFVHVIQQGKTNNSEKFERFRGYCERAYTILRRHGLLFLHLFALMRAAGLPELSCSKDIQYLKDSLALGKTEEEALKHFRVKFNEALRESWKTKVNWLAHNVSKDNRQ

[7] = biological target: T2, Phosphatidylinositol 4,5-bisphosphate 3-kinase catalytic subunit delta isoform (Homo sapiens); details: at 1 µM
[8] = biological target: Phosphatidylinositol 4-kinase beta (Homo sapiens) (UniProt Q9UBF8); details: at 0.1 µM
Chain of Phosphatidylinositol 4-kinase beta (Homo sapiens) (Q9UBF8 2-816 limits assumed): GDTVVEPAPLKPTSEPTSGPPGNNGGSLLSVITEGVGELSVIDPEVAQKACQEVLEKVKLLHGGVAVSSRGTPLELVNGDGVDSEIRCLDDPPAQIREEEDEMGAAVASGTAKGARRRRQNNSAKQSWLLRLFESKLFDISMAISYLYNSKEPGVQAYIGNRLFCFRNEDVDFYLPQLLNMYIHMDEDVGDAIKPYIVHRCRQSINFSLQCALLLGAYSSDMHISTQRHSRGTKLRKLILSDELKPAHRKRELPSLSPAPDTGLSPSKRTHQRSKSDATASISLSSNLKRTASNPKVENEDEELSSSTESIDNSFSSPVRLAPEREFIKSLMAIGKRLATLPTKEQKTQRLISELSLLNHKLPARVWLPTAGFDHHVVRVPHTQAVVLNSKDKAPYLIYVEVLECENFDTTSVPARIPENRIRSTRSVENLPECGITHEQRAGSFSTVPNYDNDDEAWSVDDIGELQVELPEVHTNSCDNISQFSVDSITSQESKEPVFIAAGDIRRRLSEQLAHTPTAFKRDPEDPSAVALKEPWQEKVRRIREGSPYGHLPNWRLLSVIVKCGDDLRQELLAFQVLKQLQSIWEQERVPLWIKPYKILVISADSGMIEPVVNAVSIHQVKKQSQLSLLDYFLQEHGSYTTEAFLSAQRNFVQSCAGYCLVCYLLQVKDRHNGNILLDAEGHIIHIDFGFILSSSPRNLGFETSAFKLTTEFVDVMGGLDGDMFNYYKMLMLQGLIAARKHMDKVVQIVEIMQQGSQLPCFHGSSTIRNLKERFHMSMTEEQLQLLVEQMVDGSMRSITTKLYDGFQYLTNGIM

[9] = biological target: Phosphatidylinositol 4-kinase beta (Homo sapiens) (UniProt Q9UBF8); details: at 1 µM
[10] = biological target: Sphingosine kinase 1 (Homo sapiens) (UniProt Q9NYA1); details: at 0.1 µM;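 note: mean percent inhibition of SPHK1 activity, measured within the GSK PKIS screening panel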
Chain of Sphingosine kinase 1 (Homo sapiens) (Q9NYA1 whole entry): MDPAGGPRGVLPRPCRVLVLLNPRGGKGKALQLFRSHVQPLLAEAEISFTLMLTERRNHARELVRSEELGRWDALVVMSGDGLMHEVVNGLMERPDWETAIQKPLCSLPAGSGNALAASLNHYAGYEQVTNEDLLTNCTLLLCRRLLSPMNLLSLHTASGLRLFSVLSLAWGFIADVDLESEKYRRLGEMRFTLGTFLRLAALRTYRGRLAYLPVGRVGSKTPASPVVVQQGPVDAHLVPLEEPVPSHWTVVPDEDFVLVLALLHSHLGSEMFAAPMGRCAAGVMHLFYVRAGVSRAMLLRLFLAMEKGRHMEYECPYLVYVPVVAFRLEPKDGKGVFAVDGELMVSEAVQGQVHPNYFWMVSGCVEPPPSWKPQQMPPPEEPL

Row | Structure (SMILES) | inhibition [1] | inhibition [2] | inhibition [3] | inhibition [4] | inhibition [5] | inhibition [6] | inhibition [7] | inhibition [8] [%] | inhibition [9] [%] | inhibition [10]
1 | NS(=O)(=O)c1cccc(N/C=C2\C(=O)Nc3ccccc32)c1 | 2.84% | -2.16% | -4.31% | 4.33% | 7.3% | 4.26% | 7.6% | -1.97 | 2.07 | 7.2%
2 | CCCNc1cccc(-n2ncc3c(N/N=C/c4ccncc4)ncnc32)c1 | 0.33% | 0.43% | 3.51% | 1.36% | 3.81% | 3.31% | 14.7% | 5.69 | 4.32 | 0.21%
3 | COc1cccc(-n2ncc3c(N/N=C/c4ccc(C(=O)NCCN(C)C)cc4)ncnc32)c1 | 4.67% | -1.63% | -2.59% | 2.48% | 20.2% | 4.52% | 16.3% | -3.13 | 5.75 | 5.89%
4 | FC(F)(F)CNc1nccc(-c2cnn3ncccc23)n1 | 4.71% | -3.11% | -3.13% | 2.55% | 3.51% | 0.99% | 2.05% | 2.04 | 5.22 | -2.3%
5 | COc1cc(N2CCN(C(C)C)CC2)ccc1Nc1nc(Nc2cccc3ncccc23)c2cc[nH]c2n1 | -0.51% | -1.39% | -1.2% | -0.92% | 1.96% | -1.65% | 4.18% | 5.9 | -2.85 | 0%
6 | COc1ccc(Nc2ncc(-c3ccccc3)o2)cc1OC | 1.14% | -1.72% | -3.33% | -2.31% | 0.95% | 0.94% | 4.48% | 2.22 | 4.24 | -0.27%
7 | Cc1ccc(-c2cc3c(NC(=O)C4CC4)ncnc3o2)cc1 | 2.7% | -2.33% | -1.12% | 1.23% | 2.63% | 2.48% | 3.33% | -4.86 | -6.67 | 3.8%
8 | CS(=O)(=O)CCNCc1ccc(-c2ccc3ncnc(Nc4ccc(OCc5cccc(C(F)(F)F)c5)cc4)c3c2)o1 | 6.4% | -2% | -2.32% | 4.42% | 4.38% | 0.9% | 1.81% | 0.98 | -0.43 | 1.49%
9 | COC(=O)Nc1nc2cc(Oc3ccc(NC(=O)Nc4ccccc4)cc3)ccc2[nH]1 | 1.26% | -2.23% | -0.94% | 3.19% | 0% | 0.3% | 0.14% | 3.09 | 2.26 | -0.55%
10 | O=C(O[C@H]1CN[C@H](C#Cc2cc3ncnc(Nc4ccc5c(ccn5Cc5cc(F)ccc5F)c4)c3s2)C1)N1CCOCC1 | 3.26% | -2.77% | -4.63% | 3.72% | 9.95% | 2.02% | 7.62% | -3.81 | -0.39 | 3.05%
11 | c1cnn2ncc(-c3ccnc(NCCCN4CCOCC4)n3)c2c1 | 3.02% | -1.76% | -3.38% | 6.11% | 8.31% | 7.14% | 7.98% | 1.61 | 9.05 | -6.03%
12 | O=C(O[C@H]1CN[C@H](C#Cc2cc3ncnc(Nc4ccc5c(cnn5Cc5ccccc5)c4)c3s2)C1)N1CCOCC1 | -0.96% | -2.05% | -3.6% | -1.75% | 7.49% | 0.29% | 9.02% | 1.41 | 2.11 | 2.86%
13 | CC(C)c1ccc(-c2cc(-c3c[nH]nc3-c3ccccn3)ccn2)cc1 | 1.41% | -1.6% | -2.44% | 0.78% | 1.76% | 0.89% | 4.14% | 1.73 | 0.67 | 1.34%
14 | CN1CCN(Cc2ccc(-c3cc4ncnc(Nc5ccc(OCc6cccc(F)c6)c(Cl)c5)c4s3)o2)CC1 | 2.94% and 2.8% | -2.39% and -1.61% | -2.07% and 0.69% | 1.34% and 4.72% | 2.47% and 5.81% | 1.29% and 2.75% | 3.39% and 4.31% | 0.91 | 1.06 | 10.5% and 0.88%
15 | COc1cc(Nc2ncc(-c3ccccc3)o2)cc(OC)c1 | 3.94% | -2.65% | -2% | 8.32% | 6.87% | 5.4% | 5.83% | 0.33 | 3.11 | 2.1%
16 | CCn1c(-c2nonc2N)nc2cncc(C(=O)NCCNC)c21 | 4.44% | -1.97% | -2.66% | 4.3% | 2.53% | 0.31% | 1.82% | 1.26 | 0.69 | 0.59%

Row | Structure (SMILES) | inhibition [1] | inhibition [2] | inhibition [3] | inhibition [4] | inhibition [5] | inhibition [6] | inhibition [7] | inhibition [8] [%] | inhibition [9] [%] | inhibition [10]
17 | COc1ccc(-c2nn3ncccc3c2-c2ccnc(Nc3ccc(F)c(F)c3)n2)cc1 | 2.57% | -0.49% | 4.3% | 4.28% | 3.75% | 1.6% | 1.61% | -1.35 | -6.41 | -0.41%
18 | c1ccc(-c2n[nH]cc2-c2ccnc(-c3ccc(OCCn4ccnc4)cc3)c2)nc1 | 0.72% | 0.42% | -0.94% | 0.67% | 3.3% | 1.43% | 1.91% | -2.63 | 7.03 | 2.34%
19 | CS(=O)(=O)CCNCc1ccoc1-c1ccc2ncnc(Nc3ccc(OCc4ccccc4)cc3)c2c1 | 0.43% | -0.09% | -1.85% | 1.09% | 2.87% | 0.63% | 4.62% | 9.16 | -0.68 | 0.65%
20 | NC(=O)c1ccc2c(-c3ccnc(NCCCO)n3)c(-c3ccc(F)cc3)nn2c1 | 3.04% | -2.08% | -2.11% | 2.83% | 6.09% | 2.78% | 6.2% | -2.18 | 3.6 | -2.85%
21 | Cc1c2ccc(N(C)c3ccnc(Nc4cccc(S(N)(=O)=O)c4)n3)cc2nn1C | 3.53% | -1.71% | -3.4% | 4.71% | 14.4% | 6.47% | 29.9% | 0.59 | 1.94 | 1.12%
22 | NS(=O)(=O)c1ccc(N/N=C2\C(=O)Nc3ccc(C(=O)NCc4ccncc4)cc32)cc1 | 2.56% | -1.11% | 2.06% | 0.9% | 0.8% | 0.21% | 0.37% | -0.51 | -0.17 | -0.37%
23 | NS(=O)(=O)c1ccc(N/N=C2\C(=O)Nc3cccc(CCc4ccncc4)c32)cc1 | 0.75% | -0.62% | -1% | 0.59% | 1.55% | 0.97% | 3.61% | 2.1 | 1.01 | 1.36%
24 | Fc1ccc(Nc2nccc(-c3c(-c4ccc(C(F)(F)F)cc4)nn4ncccc34)n2)cc1F | 2.9% | -0.59% | -3.45% | 3.44% | 3.77% | 1.05% | 2.86% | -3.81 | -1.62 | 0.46%
25 | CCN1CCC(C(=O)Nc2n[nH]c3nnc(-c4cccc(F)c4F)cc23)CC1 | -1.22% | -1.43% | 0.92% | -1.4% | -2.49% | -3.18% | -0.47% | 0.1 | -1.04 | 0.46%
26 | O=C(Nc1n[nH]c2nnc(-c3cccnc3)cc12)C1CC1 | 3.03% | -1.16% | -0.28% | 0.13% | 1.26% | 1.05% | 1.67% | -1.26 | 3.04 | 1.36%
27 | CCOc1ccc2c(-c3ccnc(Nc4cc(OC)cc(C(F)(F)F)c4)n3)cnn2n1 | 1.08% | -1.1% | -0.9% | -0.03% | 5.25% | -1.72% | 10.2% | 3.54 | -4.92 | -3.8%
28 | Cc1cc(O)cc(C)c1/C=C/c1cncc(C(=O)OC(C)(C)C)c1 | 1.7% | -1.51% | 0.59% | 5.51% | 7.91% | 5.19% | 6.21% | 1.7 | 3.49 | 2.8%
29 | CN(c1ccc(NC(=O)NCCN2CCOCC2)cc1)c1ccnc(Nc2ccc(CS(C)(=O)=O)cc2)n1 | 1.28% | 0.25% | 2.58% | 1.92% | 2.04% | -0.08% | 0.81% | 4.11 | 4.4 | 0.08%
30 | CN1CCC(n2cnc(-c3ccc(F)cc3)c2-c2ccnc(NCCO)n2)CC1 | 3.15% | -1.01% | 3.27% | 3.91% | 2.41% | 1.87% | 2.25% | -3.16 | 4.51 | 9.04%
31 | OCCCNc1nccc(-c2c(-c3ccc(F)cc3)nn3cc(C(F)(F)F)ccc23)n1 | 2.13% | -1.12% | -3.43% | 2.12% | 2.75% | 4.76% | 4.87% | 4.2 | -3.41 | -0.34%
